The target of this assay is NMNAT2. As to the kind of experiment: pooled miR-30 sensor sort-seq; sequence = guide strand. The conditions noted are these: shRNA.
The sequence TTCTGTTAAATCAAGTTCCTTT registered a sensor-assay potency score (higher = more potent) of 0.0856.
TCCAGCAATAGCATCATCCTGA: the sensor-assay potency score (higher = more potent) is -0.521.
The sequence TAAAGAACATTGTCTTTGCTTT yielded a sensor-assay potency score (higher = more potent) of -0.457.
Under TTGGTGATGGGATTGAAGCTGC stands -0.365; under TTTCCTTTGTTTCATTTCCTGG, -0.769; under TAGAAATCTACTTCTATGGCAC, 0.539.
Turning to TAACAGACTTTCTGGATGCTGC, the sensor-assay potency score (higher = more potent) was -0.475.
With TAGTCAAACACTGATACCCCAA, the sensor-assay potency score (higher = more potent) is -0.77.
On to TTTATTTCTAAAGGAAACCTAA, for which the sensor-assay potency score (higher = more potent) is -0.873.
Sequence TTATATTAAATAGGAAACCTGT showed a sensor-assay potency score (higher = more potent) of -0.594.
For TAAAAGTATCCTAATACTCAGG, the sensor-assay potency score (higher = more potent) was -0.84.
For the sequence TTTGCTTTCAGGTCCCACCTGG, the sensor-assay potency score (higher = more potent) came out at 0.293.

The values above are taken from the OligoGym collection.
Further: reference of the scale not given here.
